SMILES strings stand for the structures. Records with an inconclusive call do not appear. Values without a mark were called inactive. The call rests on the fitted dose curve; in most records, active means well fitted curve in either direction with a large enough effect (not every such curve was filed as active); inconclusive means small, poorly fitted or top-dose-only effect, or another doubt; inactive means flat fitted curve, though single readings scatter.
On the % scale 0 is the no-effect control and ±100 the full control effect.

The first assay in a line: AP1 Signaling Pathway (AID 357).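 Further: ME-180 reporter cells stimulated with EGF at its EC50 level.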 The conditions noted are these: ME-180 (cervical carcinoma) AP-1-bla reporter, EGF-induced, beta-lactamase ratio, 5 h; at 17.2 µM (top of the series) unless noted. A digest of the protocol:
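Modulation of EGF-driven AP-1 transcription was assessed with a beta-lactamase reporter in ME-180 cells. Compound and EC50 EGF were co-incubated 5 hours at 37 °C before 2.5-hour CCF4 loading at room temperature and dual-emission reading.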
For the molecule `COc1ccc(OC(=O)c2cc3ccccc3o2)cc1`, the activity change, negative = inhibition was 1.41%.

With `Cc1ccc(C)c(OCc2nnc(NC(=O)c3ccco3)s2)c1`, the activity change, negative = inhibition is -0.273%.

With `FC(F)(F)c1cccc(-n2cccc2/C=N/n2cnnc2)c1`, the activity change, negative = inhibition was 8.38%.

`CC1(C)Cc2[nH]c(=S)c(C#N)cc2CO1`: the activity change, negative = inhibition was 8.31%.

For `Cc1cc(C)n(C(=O)CNC(=O)c2cccs2)n1`, the activity change, negative = inhibition was 10.9%.

Take `CC1(C)CC(=O)C2=C(C1)N(CC1CCCO1)C(=O)C2(O)C(F)(F)F` (stereo not given): the activity change, negative = inhibition was 4.53%.

In the case of `CCN(CC)CCCN1C(=O)C(=O)/C(=C(/O)c2ccccc2)C1c1ccccn1` (stereo not given), the activity change, negative = inhibition was -0.714%.

In the case of `COCCCN1C(=O)C(O)=C(C(=O)c2ccco2)C1c1ccc(Br)cc1` (stereo not given), the activity change, negative = inhibition was -15.5%.

Consider `Cc1cc(C)c2nc(SCCC#N)nc(C)c2c1`, for which the activity change, negative = inhibition was -4.73%.

Turning to `COC(=O)c1ccc(=O)n(Cc2ccco2)c1`, the activity change, negative = inhibition was 4.81%.

In the case of `COc1cccc(C(=O)N2CCN(Cc3ccccn3)CC2)c1OC`, the activity change, negative = inhibition is 2.17%.

As for `CSc1nnc2n(C3CCCCC3)c(=O)c3c4c(sc3n12)CCCC4`, the activity change, negative = inhibition was 19.1%.

Regarding `Cc1cc(C)nc(CC(N)=O)n1`, the activity change, negative = inhibition is 0.0367%.

For the molecule `O=C(c1coc(=O)c(Br)c1)N1CCOCC1`, the activity change, negative = inhibition is 6.25%.

On to `CCC(=NC(CC)CO)C1=C(O)CC(C)(C)CC1=O` (stereo not given), for which the activity change, negative = inhibition is 16.1%.

`O=C(O)C1CSCN1S(=O)(=O)c1cccc2nsnc12` (stereo not given): the activity change, negative = inhibition was 1.17%.

Take `CCOC(=O)c1ccc(-n2c(=O)[nH]c3ccccc3c2=O)cc1`: the activity change, negative = inhibition is 3.86%.

Consider `Cc1nnc(SCC(=O)N2CCC(C(N)=O)CC2)s1`, for which the activity change, negative = inhibition was 4.41%.

On to `CCOC(=O)c1c(C)n(C)c2ccc(OC)c(NC(=O)CN3CCC4(CC3)OCCO4)c12`, for which the activity change, negative = inhibition was -3.92%.

Turning to `COc1ccccc1C1CC(c2ccc(Cl)cc2)Nc2nc(N)nn21` (stereo not given), the activity change, negative = inhibition is 6.6%.

As to `CCCc1nc2n[nH]c(N)c2c2c1CCCC2`, the activity change, negative = inhibition is 6.52%.

Turning to `COc1ccc2c(c1OC)C(=O)N1c3ccccc3SC21` (stereo not given), the activity change, negative = inhibition was 2.44%.

For the molecule `Cc1nn(CC(=O)N2CCOCC2)c(=O)c2ccccc12`, the activity change, negative = inhibition was 10.7%.

For the molecule `CN(C)c1cccc2c(S(=O)(=O)N3CCOCC3)cccc12`, the activity change, negative = inhibition is -2.48%.

As to `COc1ccccc1Nc1ncnc2c1cnn2-c1cccc(C)c1`, the activity change, negative = inhibition was -28.5%.

With `COc1ccc2nc(SCC(=O)O)nc(C)c2c1`, the activity change, negative = inhibition was 5.08%.

Turning to `Cc1cc(=O)oc(C)c1C(=O)Nc1ccc2nsnc2c1`, the activity change, negative = inhibition was 6.72%.

As for `Cc1nc(Nc2ncc3c(n2)CCCC3=O)nc2ccccc12`, the activity change, negative = inhibition was 16.8%.

As to `Cc1ccc(N(CC(O)CN(C)C)S(=O)(=O)c2ccccc2)cc1` (stereo not given), the activity change, negative = inhibition is -7.29%.

With `CCN(CC)CCNC(=O)c1c(C)oc2cc(Br)c(OC)cc12`, the activity change, negative = inhibition was 29.7%.

Turning to `CC(O)c1n(C)c(Cl)c[n+]1C` (stereo not given), the activity change, negative = inhibition is 0.68%.

For the molecule `CCOC(=O)c1n[nH]c2ccccc12`, the activity change, negative = inhibition is 7.22%.

For the molecule `CCC1SC(N)=NC1=O` (stereo not given), the activity change, negative = inhibition was 2.7%.

As to `Cc1ccc(C(=O)NCC(C)(C)O)cc1`, the activity change, negative = inhibition was 9.77%.

Take `CC(=O)C(=[N+]=[N-])C(=O)NCc1ccccc1`: the activity change, negative = inhibition was 7.12%.

As for `CCn1c(SCC(=O)Nc2ccccc2C(=O)OC)nnc1-c1ccc(N)cc1`, the activity change, negative = inhibition was -23.2%.

Take `Nc1nnnn1/N=C/c1cccc(Oc2ccccc2)c1`: the activity change, negative = inhibition is -4.47%.

With `CCCC1C2C(=O)N(c3ccccc3OC)C(=O)C2ON1c1ccccc1` (stereo not given), the activity change, negative = inhibition is 1.4%.

As to `COc1ccc(OC)c(C2=Nn3c(nnc3C3CCCCC3)SC2)c1`, the activity change, negative = inhibition was -18.2%.

Turning to `COc1ccccc1C(=O)Nc1cc(Cl)ccc1O`, the activity change, negative = inhibition was -12.2%.

Another assay in a line: NFAT Signaling Pathway (AID 444).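 Further: carbachol stimulus at about its EC50 of 1 µM final.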 The conditions noted are these: Jurkat NFAT-bla M1, carbachol, beta-lactamase ratio, 5 h; at 17.2 µM (top of the series) unless noted. A digest of the protocol: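 Jurkat cells carrying an NFAT-driven β-lactamase reporter and co-transfected muscarinic M1 receptor were treated with compound plus carbachol (1 uM final, an EC50 level) for 5 h at 37 °C. CCF4 loading followed for 1 h at RT; 460/530 nm ratio gave %activity.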
Turning to `COc1ccc(OC(=O)c2cc3ccccc3o2)cc1`, the activity change, negative = inhibition is -19.7%.

`Cc1ccc(C)c(OCc2nnc(NC(=O)c3ccco3)s2)c1`: the activity change, negative = inhibition is 9.32%.

For the molecule `FC(F)(F)c1cccc(-n2cccc2/C=N/n2cnnc2)c1`, the activity change, negative = inhibition was -0.658%.

`CC1(C)Cc2[nH]c(=S)c(C#N)cc2CO1`: the activity change, negative = inhibition is -8.3%.

On to `Cc1cc(C)n(C(=O)CNC(=O)c2cccs2)n1`, for which the activity change, negative = inhibition is 3.15%.

Turning to `CC1(C)CC(=O)C2=C(C1)N(CC1CCCO1)C(=O)C2(O)C(F)(F)F` (stereo not given), the activity change, negative = inhibition was 0.206%.

For `CCN(CC)CCCN1C(=O)C(=O)/C(=C(/O)c2ccccc2)C1c1ccccn1` (stereo not given), the activity change, negative = inhibition was 5.2%.

Consider `COCCCN1C(=O)C(O)=C(C(=O)c2ccco2)C1c1ccc(Br)cc1` (stereo not given), for which the activity change, negative = inhibition was 11.4%.

For the molecule `Cc1cc(C)c2nc(SCCC#N)nc(C)c2c1`, the activity change, negative = inhibition was 11.8%.

For the molecule `COC(=O)c1ccc(=O)n(Cc2ccco2)c1`, the activity change, negative = inhibition was -1.77%.

Turning to `COc1cccc(C(=O)N2CCN(Cc3ccccn3)CC2)c1OC`, the activity change, negative = inhibition was 7.94%.

Take `CSc1nnc2n(C3CCCCC3)c(=O)c3c4c(sc3n12)CCCC4`: the activity change, negative = inhibition was 3.83%.

In the case of `Cc1cc(C)nc(CC(N)=O)n1`, the activity change, negative = inhibition is 4.47%.

Regarding `O=C(c1coc(=O)c(Br)c1)N1CCOCC1`, the activity change, negative = inhibition is 21.3%.

For the molecule `CCC(=NC(CC)CO)C1=C(O)CC(C)(C)CC1=O` (stereo not given), the activity change, negative = inhibition was -5.13%.

Regarding `O=C(O)C1CSCN1S(=O)(=O)c1cccc2nsnc12` (stereo not given), the activity change, negative = inhibition was 4.31%.

As to `CCOC(=O)c1ccc(-n2c(=O)[nH]c3ccccc3c2=O)cc1`, the activity change, negative = inhibition is 6.82%.

For `Cc1nnc(SCC(=O)N2CCC(C(N)=O)CC2)s1`, the activity change, negative = inhibition is 5.46%.

For the molecule `CCOC(=O)c1c(C)n(C)c2ccc(OC)c(NC(=O)CN3CCC4(CC3)OCCO4)c12`, the activity change, negative = inhibition is 1.31%.

As for `COc1ccccc1C1CC(c2ccc(Cl)cc2)Nc2nc(N)nn21` (stereo not given), the activity change, negative = inhibition is 22.1%.

On to `CCCc1nc2n[nH]c(N)c2c2c1CCCC2`, for which the activity change, negative = inhibition was -0.387%.

Turning to `COc1ccc2c(c1OC)C(=O)N1c3ccccc3SC21` (stereo not given), the activity change, negative = inhibition was 6%.

Take `Cc1nn(CC(=O)N2CCOCC2)c(=O)c2ccccc12`: the activity change, negative = inhibition was 8.23%.

For the molecule `CN(C)c1cccc2c(S(=O)(=O)N3CCOCC3)cccc12`, the activity change, negative = inhibition was -4.98%.

Turning to `COc1ccccc1Nc1ncnc2c1cnn2-c1cccc(C)c1`, the activity change, negative = inhibition was -14.7%.

Regarding `COc1ccc2nc(SCC(=O)O)nc(C)c2c1`, the activity change, negative = inhibition was 7.89%.

In the case of `Cc1cc(=O)oc(C)c1C(=O)Nc1ccc2nsnc2c1`, the activity change, negative = inhibition was -6.31%.

In the case of `Cc1nc(Nc2ncc3c(n2)CCCC3=O)nc2ccccc12`, the activity change, negative = inhibition is 19.8%.

For the molecule `Cc1ccc(N(CC(O)CN(C)C)S(=O)(=O)c2ccccc2)cc1` (stereo not given), the activity change, negative = inhibition is -10.3%.

Turning to `CCN(CC)CCNC(=O)c1c(C)oc2cc(Br)c(OC)cc12`, the activity change, negative = inhibition was -19.9%.

`CC(O)c1n(C)c(Cl)c[n+]1C` (stereo not given): the activity change, negative = inhibition is -4.99%.

Regarding `CCOC(=O)c1n[nH]c2ccccc12`, the activity change, negative = inhibition is 0.11%.

Take `CCC1SC(N)=NC1=O` (stereo not given): the activity change, negative = inhibition is -3.13%.

Consider `Cc1ccc(C(=O)NCC(C)(C)O)cc1`, for which the activity change, negative = inhibition is -4.7%.

Regarding `CC(=O)C(=[N+]=[N-])C(=O)NCc1ccccc1`, the activity change, negative = inhibition was -14.9%.

For `CCn1c(SCC(=O)Nc2ccccc2C(=O)OC)nnc1-c1ccc(N)cc1`, the activity change, negative = inhibition was -3.89%.

Take `Nc1nnnn1/N=C/c1cccc(Oc2ccccc2)c1`: the activity change, negative = inhibition is -18.6%.

As to `CCCC1C2C(=O)N(c3ccccc3OC)C(=O)C2ON1c1ccccc1` (stereo not given), the activity change, negative = inhibition was 4.89%.

Consider `COc1ccc(OC)c(C2=Nn3c(nnc3C3CCCCC3)SC2)c1`, for which the activity change, negative = inhibition is -5.08%.

As to `COc1ccccc1C(=O)Nc1cc(Cl)ccc1O`, the activity change, negative = inhibition was -2.92%.

Values taken from PubChem BioAssay (NCATS).
